{"source": "PubChem BioAssay AID504546", "about": "(Broad Institute, 2011)", "note": "Inconclusive results are not listed. Activity calls are given as the source filed them.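 How the source made its calls: active means every repeat run fits a falling-signal curve with half-maximal potency within ten times top tested dose; inconclusive means runs disagree, or flat moderate drop, or poor fit; inactive means every run inactive, including signal moving upward.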"}
{"experiment": "inhibition of ADP-Glo detection reagents, dose response, artefact control for CDK5 inhibitor project, biochemical, luminescence, cherry-picked samples, set 2 (AID 504546)", "settings": "ADP-Glo detection reagent counter screen, 5 uM ADP; series mostly up to 30 µM"}
{"smiles": "Cc1nc(Nc2ccccc2)sc1C(=O)c1ccccc1", "outcome": "inactive"}
{"smiles": "Clc1cncc(Cl)c1N/N=C/c1ccccc1", "outcome": "inactive"}
{"smiles": "Nc1ccc(-c2cnc(N)c(C(=O)c3cccnc3)n2)cn1", "outcome": "inactive"}
{"smiles": "CC(C)n1cnc2c(NCc3ccccc3)nc(NCc3ccccc3)nc21", "outcome": "inactive"}
{"smiles": "NC1=NC(=O)/C(=C/c2ccc(-c3ccc(S(N)(=O)=O)cc3)o2)S1", "outcome": "inactive"}
{"smiles": "Cc1cc(-c2nsc(=O)o2)c(S(C)(=O)=O)s1", "outcome": "inactive"}
{"smiles": "COc1ccc(Nc2nccc(-c3cccc(N)c3)n2)cc1", "outcome": "inactive"}
{"smiles": "COc1ccc2nc3c(cc2c1)c(NC(=O)CC(C)C)nn3CC(C)C", "outcome": "inactive"}
{"smiles": "Cc1[nH]nc2c1-c1nc3ccccc3nc1C(C)(C)C2", "outcome": "inactive"}
{"smiles": "Clc1cccc(Cl)c1/C=N/Nc1c(Cl)cncc1Cl", "outcome": "inactive"}
{"smiles": "Oc1cc2c(cc1O)C1c3ccc(O)c(O)c3OCC1(O)C2", "note": "(stereo not given)", "outcome": "inactive"}
{"smiles": "Clc1ccc(N/N=C/c2ccncc2)cc1Cl", "outcome": "inactive"}
{"smiles": "Cc1ccc(-n2nc(C)c3c2C(Br)C(C)(C)CC3=O)nc1", "note": "(stereo not given)", "outcome": "inactive"}
{"smiles": "COc1ccc(Nc2nc(N)c([N+](=O)[O-])c(N3CCCC3)n2)cc1", "outcome": "inactive"}
{"smiles": "COc1ccc2nc3c(cc2c1)c(NC(=O)c1cccs1)nn3CC(C)C", "outcome": "inactive"}
{"smiles": "Cc1cc(C)c2nc(C(F)(F)F)c(C#N)c(N)c2c1", "outcome": "inactive"}
{"smiles": "CC(C)(C)c1ccc(C(=O)O/N=C(\\N)c2ccccn2)cc1", "outcome": "inactive"}
{"smiles": "C=CC(=O)Nc1ccc(Nc2nc(NC3CCC(N(C)C)CC3)nc3c2ncn3C(C)C)cc1", "note": "(stereo not given)", "outcome": "inactive"}
{"smiles": "O=C(O)CCC(=O)NCCn1c(-c2ccccc2)csc1=Nc1ccccc1", "outcome": "inactive"}
{"smiles": "COc1cccc(OC)c1C(=O)N1CCN(c2ccccn2)CC1", "outcome": "inactive"}
{"smiles": "O=c1c(O)c(-c2ccc(O)c(O)c2)oc2cc(O)ccc12", "outcome": "inactive"}
{"smiles": "CCC(C)Oc1cc(-c2ccnc(Nc3cccc(Cl)c3)n2)ccn1", "note": "(stereo not given)", "outcome": "inactive"}
{"smiles": "CCNc1nc(Nc2ccc(C)c(Cl)c2)c2cnn(C)c2n1", "outcome": "inactive"}
{"smiles": "CC[C@H](CO)Nc1nc(Nc2cccc(Cl)c2)c2ncn(C(C)C)c2n1", "outcome": "inactive"}
{"smiles": "Cc1nn(-c2ccc(Cl)cn2)c2c1C(=O)CC(C)(C)C2Br", "note": "(stereo not given)", "outcome": "inactive"}
{"smiles": "Nc1nc(Nc2cccc(F)c2)nc(NCCO)c1[N+](=O)[O-]", "outcome": "inactive"}
{"smiles": "NC(=S)N/N=C/c1c(O)c(Br)cc2oc3c(c12)CCCC3", "outcome": "inactive"}
{"smiles": "CC(C)[C@H](CO)Nc1nc(NCc2ccc(S(N)(=O)=O)cc2)c2ncn(C(C)C)c2n1", "outcome": "inactive"}
{"smiles": "COc1ccc2nc(C(F)(F)C(F)(F)F)c(C#N)c(N)c2c1", "outcome": "inactive"}
{"smiles": "CC1(C)Cc2c(ccc3ccccc23)C(=O)N1", "outcome": "inactive"}
{"smiles": "COc1cc(OC)cc(C(=O)N2CCN(c3ccccn3)CC2)c1", "outcome": "inactive"}
{"smiles": "Cc1ccc(Nc2nc(NCCO)nc3c2cnn3C)cc1Cl", "outcome": "inactive"}
{"smiles": "O=C(O)c1ccc(/C=N\\Nc2ccccn2)cc1", "outcome": "inactive"}
{"smiles": "COc1ccc(C(=O)N2CCN(c3ccccn3)CC2)cc1", "outcome": "inactive"}
{"smiles": "CC(C)C[C@H](CO)Nc1nc(N(C)c2cccc(Cl)c2)c2ncn(C(C)C)c2n1", "outcome": "inactive"}
